Measurements taken from the supplement of paper PMC6658780.
Where a name gives a salt, the structure may show the parent alone. ± gives the standard deviation of the averaged measurements.

test system: Escherichia coli ATCC BAA-2469; assay: percent growth inhibition of drug alone vs DMSO control; higher = more growth inhibition; settings: antibiotic (0.125x MIC): none (0.1% DMSO); 7 µM
Procedure: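 Prestwick drugs tested at 20 uM and 7 uM with an antibiotic at 0.125x MIC (16 mg/L when MIC >128 mg/L) against E. coli ATCC BAA-2469 (NDM-1) in CAMHB, 384-well plates, duplicate runs. Percent growth inhibition was computed from OD600 (24 h minus 0 h) relative to DMSO wells. Drug + DMSO-only wells are also given. […]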

In order of falling “percent growth inhibition of drug alone” value:
1. Oc1cc(Cl)ccc1Oc1ccc(Cl)cc1Cl [Triclosan]  103 ± 3.2%
2. O=C(CCCN1CCC2(CC1)C(=O)NCN2c1ccccc1)c1ccc(F)cc1 [Spiperone]  3 ± 1.4%
3. CN1[C@@H]2CC[C@H]1C[C@@H](OC(=O)C(CO)c1ccccc1)C2 (some centres not stated) [Atropine sulfate monohydrate]  1.11 ± 0.46%
4. O=C([O-])c1ccccc1-c1c2cc(Br)c(=O)cc-2oc2[c]([Hg+])c([O-])c(Br)cc12.[Na+].[Na+].[OH-] [Merbromin]  0.201 ± 1.7%
5. NCC1(CC(=O)O)CCCCC1 [Gabapentin]  -0.379 ± 0.84%
6. C[C@]12CC[C@H](O)C[C@@H]1CC[C@@H]1[C@@H]2CC[C@]2(C)C(=O)CC[C@@H]12 [Epiandrosterone]  -0.756 ± 0.88%

same assay, conditions: antibiotic (0.125x MIC): none (0.1% DMSO); 20 µM

In order of falling “percent growth inhibition of drug alone” value:
1. Oc1cc(Cl)ccc1Oc1ccc(Cl)cc1Cl [Triclosan]  107 ± 2.6%
2. O=C([O-])c1ccccc1-c1c2cc(Br)c(=O)cc-2oc2[c]([Hg+])c([O-])c(Br)cc12.[Na+].[Na+].[OH-] [Merbromin]  38.2 ± 18%
3. O=C(CCCN1CCC2(CC1)C(=O)NCN2c1ccccc1)c1ccc(F)cc1 [Spiperone]  2.07 ± 2.2%
4. C[C@]12CC[C@H](O)C[C@@H]1CC[C@@H]1[C@@H]2CC[C@]2(C)C(=O)CC[C@@H]12 [Epiandrosterone]  1.48 ± 2.3%
5. CN1[C@@H]2CC[C@H]1C[C@@H](OC(=O)C(CO)c1ccccc1)C2 (some centres not stated) [Atropine sulfate monohydrate]  -0.0722 ± 0.38%
6. NCC1(CC(=O)O)CCCCC1 [Gabapentin]  -1.41 ± 0.8%
